# Legend:
# [1] = target: T1, Aspartate--tRNA(Asp/Asn) ligase (Mycobacterium tuberculosis (strain ATCC 25618 / H37Rv)) (UniProt P9WFW3); experiment: Assay for Asp RNA synthetase-1 from Mycobacterium tuberculosis; assay type: functional; parameters: scale not given: direction of the effect not stated beside the values; conditions: 30 µM; also: in the data most compounds retested in dose-response had high values
# T1 sequence (whole entry): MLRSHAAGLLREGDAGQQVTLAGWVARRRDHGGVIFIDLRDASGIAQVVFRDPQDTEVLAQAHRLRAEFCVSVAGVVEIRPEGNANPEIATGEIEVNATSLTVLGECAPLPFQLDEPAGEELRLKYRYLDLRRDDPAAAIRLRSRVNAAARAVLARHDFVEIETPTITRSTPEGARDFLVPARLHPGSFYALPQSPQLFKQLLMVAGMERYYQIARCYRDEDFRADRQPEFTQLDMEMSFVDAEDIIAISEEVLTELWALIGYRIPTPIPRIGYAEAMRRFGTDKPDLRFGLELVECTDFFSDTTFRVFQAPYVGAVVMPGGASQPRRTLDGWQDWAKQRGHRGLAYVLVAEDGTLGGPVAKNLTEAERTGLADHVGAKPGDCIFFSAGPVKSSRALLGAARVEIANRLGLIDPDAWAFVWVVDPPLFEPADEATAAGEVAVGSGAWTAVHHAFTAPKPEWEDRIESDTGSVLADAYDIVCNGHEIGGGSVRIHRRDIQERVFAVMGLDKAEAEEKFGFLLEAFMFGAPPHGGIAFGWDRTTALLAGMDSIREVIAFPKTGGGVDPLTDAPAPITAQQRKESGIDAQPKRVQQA
# [2] = target: Shiga toxin 2 (Escherichia coli O157:H7) (UniProt P09385+P09386); experiment: E. coli 0.157:H7 Shiga Toxin SOP - stx2 screening assay; assay type: functional; parameters: scale not given: direction of the effect not stated beside the values; conditions: 30 µM
SMILES,Percent Effect [1],Percent Effect [2]
COCC1CCN(c2cc(C3CN(C)CCO3)nc(C)n2)CC1 (stereo unspecified),-1.84%,-3.4%
CC(C)C(=O)N1CCCC(c2ncncc2-c2ccncc2)C1 (stereo unspecified),-3.04%,-34.6%
CC(=O)N1CCC2(CC1)COCCN2Cc1ccc(F)cc1,-4.11%,-2.06%
O=C(NCCc1cccc(F)c1)NCC(O)c1cccc(F)c1 (stereo unspecified),-1.7%,32.2%
Cc1occc1C(=O)N1CCc2ncnc(-c3cnn(C)c3)c2CC1,-0.55%,-3.59%
Cc1csc(N2CCN(C(=O)CCn3cncn3)CC2)n1,-4.23%,-2.86%
CCOc1ccc(Cl)c(C(=O)NCc2ccc(C(=O)NC)cc2)n1,-2.66%,13%
Cc1oc(-c2ccsc2)nc1CC(=O)NCCS(C)(=O)=O,12.7%,-25.4%
O=C1CCCN1CC1CN(C(=O)CC2CCCC2)Cc2nccn2C1 (stereo unspecified),4.01%,-4.12%
CN(C)C(=O)CNC(=O)c1ccc(Cl)cc1F,-6.71%,-8.79%
COc1cc(CNCc2ccc(C(C)O)cc2)cc2c1OCO2 (stereo unspecified),-6.24%,-48%
Cc1nc(CN(C)C2CCN(CC(=O)NC3CCOCC3)C2)no1 (stereo unspecified),-1.22%,17.1%
Cc1noc(NC(=O)c2ccc(Br)cc2)n1,-2.92%,54.5%
Cn1ccnc1CN1CCCC(Cc2ccccn2)C1 (stereo unspecified),-2.49%,-6.98%
Cc1c(C(=O)N2CCCC2c2cnn(C)c2)nnn1-c1ccccc1 (stereo unspecified),-1.92%,-11.8%
CS(=O)(=O)NCC1CCCN(C(=O)Nc2cccnc2N2CCCC2)C1 (stereo unspecified),6.08%,-16.6%
O=C(Cc1ccc2c(c1)OCCO2)N1CCCC(n2cccn2)C1 (stereo unspecified),-1.07%,10.8%
Cc1cccc(C(=O)NC(CN2CCCC2=O)c2ccccc2)n1 (stereo unspecified),-1.37%,14%
CN(CCc1ccccc1)c1cnn(CC(=O)N2CCSCC2)c(=O)c1,8.28%,-15.1%
COc1ccccc1CC(=O)N1CC[C@@]2(CCCO2)[C@@H](OC)C1,4.54%,52.7%
CC(C)CCN1CC2(CCCN(C(=O)c3cscn3)C2)CCC1=O (stereo unspecified),8.2%,-13.4%
O=C(NCCCn1ccnc1)N1CCN(c2cccs2)CC1,-0.0463%,-102%
CCOC(CC)C(=O)NCCC(=O)N1CCN(c2ccccn2)CC1 (stereo unspecified),2.61%,-11.4%
Cc1nc(-c2ccco2)ccc1C(=O)N1CCCC1Cn1cccn1 (stereo unspecified),0.0146%,15.5%
CC(C)OCCN(C)C(C)c1cccc(S(N)(=O)=O)c1 (stereo unspecified),-3.29%,-16.4%
COCC1CN(C(=O)c2cccn2C)Cc2nccn2C1 (stereo unspecified),-0.897%,-15.6%

SMILES,Percent Effect [1],Percent Effect [2]
O=C(CCc1cccs1)N1CCC(Nc2cccnn2)CC1,-2.47%,-26.6%
O=C(Cc1ccccc1)N1CCC2(CC(=O)N(c3ccsc3)C2)C1 (stereo unspecified),-3.62%,-10.4%
COCc1ccc(CNC(=O)C2=NN(c3ccccc3)C(=O)CN2)cc1,16.6%,-18.1%
Cc1ccc(Cl)cc1N1CCC(CNC(=O)CC(F)(F)F)C1 (stereo unspecified),-1.19%,-45.5%
CS(=O)(=O)N1CCN(C(=O)Cn2ccc3c(Cl)cccc32)CC1,-0.673%,-16.5%
CC(C)c1nccn1C1CCCN(C(=O)c2cnc[nH]2)C1 (stereo unspecified),-0.983%,-3.33%
CN(Cc1nnc(C2CC2)n1C)C1CCN(Cc2ccc(F)cc2)C1 (stereo unspecified),11.8%,9.62%
CCc1nnc2n1CCN(C(=O)c1cc(Br)c[nH]1)C2,-3.52%,-47.9%
O=C(CCn1cccn1)N1C[C@@H]2CC[C@H](C1)N(Cc1ccccn1)C2=O,0.301%,3.51%
Cn1cnc2c1C(COCC1CC1)CN(C(=O)Cc1ccsc1)C2 (stereo unspecified),0.364%,-17.9%
Cn1cc(CC(=O)N2CCC(Nc3cccnn3)CC2)c2ccccc21,2.29%,-25.9%
CC(C)CNC(=O)c1c(-n2cnnn2)sc2c1CCC2,8.87%,2.02%
Cc1ccc(-c2noc(CN3CCOC(Cn4cncn4)C3)n2)cc1 (stereo unspecified),3.79%,5.98%
CN(Cc1nnc(-c2ccco2)o1)CC1CCCN1c1cccnn1 (stereo unspecified),7.29%,11.7%
C[C@H]1C[C@H]2CN(C(=O)c3ccncn3)CC[C@H]2O1,-0.436%,-34.2%
COCCN1CCN(Cc2noc(C3CC3)n2)CC1C (stereo unspecified),-6.85%,-12.1%
c1ccc(CNC2CCc3ncnn3C2)nc1 (stereo unspecified),-0.856%,-65.4%
O=C1COC2(CCN(CC3CC3)CC2)CN1c1ccccc1,-0.547%,5.01%
Cc1ccc(OCC(=O)NCc2ccccc2F)nc1,-0.524%,-8.96%
Cc1csc(N2CCN(C(=O)Cc3ccsc3)CC2)n1,6.55%,-7.04%
Cc1ccc2cnn(CCC(=O)Nc3c(C)nn(C)c3C)c2c1,0.535%,-34.7%
Cn1ccc(C(=O)NC2CCC23CCN(C(=O)c2ccncc2)CC3)c1 (stereo unspecified),0.319%,-10.5%
Cc1ccc(NC2CCN(C(=O)Cc3csc(C)n3)CC2)nn1,4.42%,17.7%
CCS(=O)(=O)c1ccccc1C(=O)NCc1ccnc(N(C)C)c1,-3.31%,-44.7%
CCc1c(C(=O)NCC(=O)OCC2CC2)cnn1-c1ccc(C)cc1,-5.03%,-6.36%
CCOC(=O)CCCNC(=O)CN1CCN(c2ncccn2)CC1,6.48%,-56.7%

SMILES,Percent Effect [1],Percent Effect [2]
CCc1noc(C2CCCCN2C(=O)c2ccn(C3CCCC3)n2)n1 (stereo unspecified),-5.11%,-5.88%
CCOc1ccc(CN2CCN(C(=O)c3ccc(C)n3C)CC2)cc1,2.42%,8.86%
CCc1ccc(CN2CCC3(CC2)CNC(=O)CO3)o1,-0.662%,-2.48%
O=C(C1CCOC1)N1C[C@H]2CN(Cc3nccs3)C[C@H]2C1 (stereo partly specified),-1.88%,1.98%
Cc1nc(C2CCCN2Cc2nnc(C3CC3)o2)no1 (stereo unspecified),1.34%,20%
Cc1nn(C)c(C)c1CC(=O)N1CCCC(n2ccnc2)C1 (stereo unspecified),-4.83%,12.9%
Cc1ccc2c(c1)c(CNC(=O)C1CCN(C(C)C)CC1)nn2C,-0.814%,-2.96%
CCNC(=O)N1CCCCC1CCO (stereo unspecified),-3.54%,-15.4%
COc1cccc(C2CC(=O)Nc3nc(N)sc32)c1OC (stereo unspecified),65.3%,-20%
Cc1nc(CN2CCCN(C(=O)c3ccccn3)CC2)oc1C,-0.692%,25.9%
O=C(Nc1ccnc(OC2CCOC2)c1)c1cc(F)ccc1F (stereo unspecified),-4.18%,-63.1%
COCC(c1cccc(C(F)(F)F)c1)N(C)C(=O)c1cc(C)no1 (stereo unspecified),-1.95%,27.2%
O=c1cc2c(nn1CN1CCN(c3cccc(Cl)c3)CC1)CCC2,-1.19%,-4.9%
COCCCn1ccnc1-c1cnc(OC)nc1,2%,-0.356%
CNC(=O)C(NC(=O)c1nccn2ccnc12)c1ccc(F)c(F)c1 (stereo unspecified),0.0141%,14.2%
CCc1[nH]ncc1C(=O)N1CCCC(n2ccnc2C(C)C)C1 (stereo unspecified),4.54%,5.75%
CC(=O)N(Cc1noc(C2CC2)n1)C1CCN(Cc2ccncc2)C1 (stereo unspecified),1.34%,-5.75%
CN(C)CC1(O)CCN(S(=O)(=O)c2ccc(F)c(F)c2)C1 (stereo unspecified),-2.99%,4.61%
OC1CCCN(Cc2c(-c3ccco3)[nH]c3ncccc23)C1 (stereo unspecified),-0.134%,6.33%
Cc1cc(NC(=O)NCC(O)c2ccc(Cl)cc2Cl)n(C)n1 (stereo unspecified),-2.66%,24.8%
COc1ccc(NC(=O)Cn2nc(C)c(C)cc2=O)cc1OC,-0.123%,-13.1%
CCOC[C@@H]1CCC[C@@]12CN(Cc1nccs1)CCO2,-0.28%,13.3%
Cc1cc(C(=O)O)cc(S(=O)(=O)Nc2ccc3c(c2)OCO3)c1C,11.6%,-48%
O=C([C@H]1CCCO1)N1CC[C@H](O)[C@@H]1Cc1ccncc1,-1.01%,1.58%
CCc1ccc(C(=O)Nc2ccc(CC3CC(=O)NC3=O)cc2)cc1 (stereo unspecified),7.7%,-36.3%
CCc1nc(C2CCCN2C(=O)CCc2cccs2)no1 (stereo unspecified),-0.641%,24%

SMILES,Percent Effect [1],Percent Effect [2]
Cc1noc2ncc(C(=O)NCC3CCOC3)cc12 (stereo unspecified),-2.88%,16.2%
CC1CCCN(C(=O)c2cccc(CS(C)(=O)=O)c2)C1 (stereo unspecified),-4.9%,-32%
CCCNC(=O)N1CCC(Oc2cc(C)ccc2F)(C(=O)O)CC1,-3.4%,8.44%
Cc1cc(C)c(CNC(=O)NCc2ccc3c(c2)CCC3)c(=O)[nH]1,-4.97%,32.4%
COc1cccc(S(=O)(=O)N2CCn3cnc(COCC4CC4)c3C2)c1,6.08%,1.15%
Cc1noc(C2CCN(C(=O)c3ccc(N(C)C)nc3)CC2)n1,-4.17%,-12.5%
Cc1nc(C2CCCN2Cc2ncc(C(C)C)o2)no1 (stereo unspecified),-2.92%,-16.6%
CC(=O)N1CCC(c2ccnc(Nc3cnccn3)n2)C1 (stereo unspecified),1.13%,-14.2%
Cc1nc(CN2CCCC(NCCOc3ccccc3)C2)no1 (stereo unspecified),-8.02%,-0.215%
c1ccc(-n2ccnc2)c(CNCC2CNc3ccnn3C2)c1 (stereo unspecified),-5.71%,-13.1%
CCc1nc(CN2CCN(c3ncnc4cc(F)ccc34)CC2)no1,-1.46%,-69.6%
CCOc1ccccc1-c1noc(CN2CC(n3cccn3)C2)n1,0.259%,34.8%
CNc1cncc(C2CCCN2C(=O)c2ccc3oc(=O)n(C)c3c2)n1 (stereo unspecified),5.14%,3.86%
OC1(Cn2ccc3ncccc32)CCN(Cc2ccccn2)CC1,11.7%,-31.8%
Cc1cnn(C2CCCN(C(=O)Cc3cn4ccccc4n3)C2)c1 (stereo unspecified),-6.71%,-40.6%
CCc1nc(C)ncc1C(=O)N1CCCC(n2nc(C)nc2C)C1 (stereo unspecified),-3.03%,0.321%
Cc1cc(CC(=O)N2CCCC2c2nc(C(C)C)no2)on1 (stereo unspecified),-3.79%,8.6%
CC(C)C(Sc1nnnn1C1CC1)C(=O)NCc1cccnc1 (stereo unspecified),-3.1%,-4.91%
CS(=O)(=O)CCN1CCC2(CCCN(C3CCOCC3)C2=O)C1 (stereo unspecified),1.8%,-11.9%
Cc1nn(C)c(N(C)C)c1CNCc1cccc(OCCN(C)C)c1,-1.92%,27.4%
Fc1cccnc1OC[C@@]12CCO[C@@H]1CCN(CC1CCOCC1)C2,0.353%,1.39%
O=C(Cc1ccsc1)NCC1OCCc2cn(CC3CC3)nc21 (stereo unspecified),1.47%,-11.5%
CCn1cnnc1C1CCN(C(=O)c2cc3c(s2)CCC3)CC1,-5.31%,-11.1%
COc1ccc(NC(=O)NC(C)c2nc[nH]n2)cc1 (stereo unspecified),-1.71%,5.29%
Cc1n[nH]c(C2CN(C(=O)c3cc(C4CC4)[nH]n3)CCO2)n1 (stereo unspecified),1.87%,23.4%

# Source: ChEMBL document CHEMBL3988442, “University of Dundee, Small-Polar-MMV Screening Library” (2021)
